Experimental data from PubChem BioAssay.
Active and inactive are the calls of the source. Unless noted, the rule behind the calls is not given here.

Experiments:
[1] = tested on: Wnt5a (protein binding on small-molecule microarray); test: small molecules binding Wnt5a protein – biophysical, small-molecule microarray, 635/667 nm fluorescence, primary screen (AID 1142); details: 635 nm fluorescence, higher = more signal;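 note: fluorescence read at 667 nm with signal to noise per printed feature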
[2] = ATP-based viability of Huh7 replicon cells – cell-based, CellTiter-Glo luminescence, basal, 48 h, cytotoxicity control for HCV replication inhibitor project, primary screen (AID 1143); details: higher = more signal, called active from +8 up or from −8 down;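 note: Huh7 hepatoma cells carrying a hepatitis C replication reporter with no stimulus; test concentration not given here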
[3] = Pseudomonas biofilm growth suppression – PAO1 strain, BacTiter-Glo luminescence, LB-PBS, primary screen (AID 1144); details: P. aeruginosa PAO1 biofilm, 12 h, higher = more signal
[4] = basal CRE-LacZ reporter activity in PC12 – cell-based, unstimulated, primary screen (AID 1145); details: no forskolin, luminescence, 4.5 h, higher = more signal, called active from +8 up or from −8 down
[5] = forskolin-driven CRE-LacZ activity in PC12 – cell-based, CRE-LacZ reporter, forskolin-stimulated, primary screen (AID 1146); details: luminescence, 4.5 h, higher = more signal, called active from +8 up or from −8 down;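 note: PC12 cells with 6xCRE LacZ reporter stimulated by forskolin 10 µM; beta-galactosidase reporter signal reflecting CREB driven transcription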
[6] = molecular target: Streptavidin (Streptomyces avidinii) (UniProt P22629); test: compounds binding control protein streptavidin – biophysical, small-molecule microarray, 635/667 nm fluorescence, artefact control for SMM compound annotation, primary screen (AID 1147); details: higher = more signal;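 note: signal reflects streptavidin binding to arrayed compounds as a control protein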
[7] = probe aInhba binding on compound microarray – biochemical, small-molecule microarray, 635/667 nm fluorescence, primary screen (AID 1148); details: higher = more signal;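 note: score merges 667nm spot fluorescence with signal-to-noise for antibody binding to printed compounds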
[8] = molecular target: Torsin-1A (Homo sapiens) (UniProt O14656); test: TOR1A wild-type binding on microarray – cell lysate, small-molecule microarray, lysate, 635/667 nm, primary screen (AID 1149); details: COS7 hTOR1A-WT lysate, 635 nm fluorescence, higher = more signal
[9] = molecular target: Torsin-1A (Homo sapiens) (UniProt O14656); test: torsin A mutant lysate binding on microarrays – cell lysate, small-molecule microarray, COS7 lysate, 635/667 nm fluorescence, primary screen (AID 1150); details: COS7 hTOR1A mutant lysate, 635 nm fluorescence, higher = more signal;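 note: score pools 667 nm emission and signal to noise measuring lysate protein binding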
[10] = tested on: Sonic hedgehog protein (Shh); test: Sonic hedgehog microarray binding compounds – biochemical, small-molecule microarray, 635/667 nm fluorescence, primary screen (AID 1151); details: 635 nm fluorescence, higher = more signal;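 note: Shh protein binding to compounds spotted on small-molecule microarray slides; score combines spot fluorescence intensity with signal-to-noise across triplicate slides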
[11] = optical density shifts of acrAB sulA E. coli – strain DRC41, OD650, 48 h, E. coli filamentation inducer project, primary screen (AID 1152); details: higher = more signal, called active from +8 up or from −8 down;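 note: E. coli MC1000 strain DRC41 lacking acrAB efflux pump and sulA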
[12] = probe aLefty1 binding on compound microarray – biochemical, small-molecule microarray, 635/667 nm fluorescence, primary screen (AID 1153); details: higher = more signal;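 note: score merges spot fluorescence with signal-to-noise ratio from the scanned slide images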
[13] = plasmodial surface anion channel blockers, osmotic lysis – cell-based, P. falciparum Indochina, OD700, 1 h, primary screen (AID 1154); details: P. falciparum Indochina infected RBC osmotic lysis, higher = more signal, called active from +8 up or from −8 down
[14] = plasmodial surface anion channel blockers, osmotic lysis – cell-based, P. falciparum Indochina, OD700, 2 h, primary screen (AID 1155);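 note: lysis reports solute entry through the parasite surface anion channel PSAC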; details: P. falciparum Indochina infected erythrocytes, higher = more signal, called active from +8 up or from −8 down
[15] = changes in parasitized red cell lysis, either direction – P. falciparum Indochina, OD700, 3 h, PSAC antagonist project, primary screen (AID 1156); details: P. falciparum-infected erythrocytes, osmotic lysis, higher = more signal, called active from +8 up or from −8 down
[16] = plasmodial surface anion channel blockers, osmotic lysis – cell-based, P. falciparum Indochina, OD700, 18 h, primary screen (AID 1157); details: P. falciparum Indochina infected erythrocytes, osmotic lysis OD700, 18 h; higher = more signal, called active from +8 up or from −8 down
[17] = S6 kinase pathway phospho-S6 level changes – cell-based, A549, cytoblot, luminescence, serum-stimulated, primary screen (AID 1158); details: 5 h, higher = more signal;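 note: serum-stimulated A549 lung adenocarcinoma cells; signal is phosphorylated S6 detected by cytoblot immunostaining with HRP secondary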
[18] = molecular target: NADPH oxidase 2 (Homo sapiens) (UniProt P04839); test: compounds shifting NOX2 Amplex Red fluorescence – cell-based, HEK293-NOX2, PMA-stimulated, NOX inhibitor project, primary screen (AID 1159); details: 45 min, higher = more signal, called active from +8 up or from −8 down; note: test concentration not given here
[19] = molecular target: NADPH oxidase 4 (Homo sapiens) (UniProt Q9NPH5); test: compounds shifting NOX4 Amplex Red fluorescence – cell-based, HEK293-NOX4, tetracycline-induced, NOX inhibitor project, primary screen (AID 1160); details: HEK293-NOX4, Amplex Red H2O2 fluorescence, 45 min; higher = more signal, called active from +8 up or from −8 down
[20] = molecular target: NADPH oxidase 5 (Homo sapiens) (UniProt Q96PH1); test: compounds shifting NOX5 Amplex Red fluorescence – cell-based, HEK293-NOX5, NOX inhibitor project, primary screen (AID 1161); details: HEK293-NOX5, ionomycin, 45 min, higher = more signal
NADPH oxidase 5 (Homo sapiens), sequence (Q96PH1 whole entry, looked up): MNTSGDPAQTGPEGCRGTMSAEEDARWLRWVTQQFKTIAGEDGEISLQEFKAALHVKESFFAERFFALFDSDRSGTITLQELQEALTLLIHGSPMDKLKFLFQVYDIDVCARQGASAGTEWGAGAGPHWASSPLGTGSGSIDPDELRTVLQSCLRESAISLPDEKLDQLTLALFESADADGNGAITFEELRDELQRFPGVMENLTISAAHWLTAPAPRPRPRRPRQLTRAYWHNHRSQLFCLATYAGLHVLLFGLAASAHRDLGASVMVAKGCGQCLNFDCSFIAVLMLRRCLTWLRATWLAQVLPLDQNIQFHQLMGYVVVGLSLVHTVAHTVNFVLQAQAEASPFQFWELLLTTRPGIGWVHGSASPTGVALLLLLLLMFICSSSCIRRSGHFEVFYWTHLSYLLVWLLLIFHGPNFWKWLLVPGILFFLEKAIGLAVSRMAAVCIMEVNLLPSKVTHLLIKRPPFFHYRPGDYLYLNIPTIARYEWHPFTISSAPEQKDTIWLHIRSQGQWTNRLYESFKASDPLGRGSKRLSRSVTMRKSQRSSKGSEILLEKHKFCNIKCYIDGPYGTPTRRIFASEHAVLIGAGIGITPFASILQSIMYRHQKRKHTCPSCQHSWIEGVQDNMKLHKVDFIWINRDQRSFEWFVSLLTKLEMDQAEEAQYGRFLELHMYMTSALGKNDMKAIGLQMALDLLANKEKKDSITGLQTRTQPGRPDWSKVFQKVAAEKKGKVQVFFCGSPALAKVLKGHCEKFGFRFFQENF

NADPH oxidase 4 (Homo sapiens), sequence (Q9NPH5 whole entry, looked up): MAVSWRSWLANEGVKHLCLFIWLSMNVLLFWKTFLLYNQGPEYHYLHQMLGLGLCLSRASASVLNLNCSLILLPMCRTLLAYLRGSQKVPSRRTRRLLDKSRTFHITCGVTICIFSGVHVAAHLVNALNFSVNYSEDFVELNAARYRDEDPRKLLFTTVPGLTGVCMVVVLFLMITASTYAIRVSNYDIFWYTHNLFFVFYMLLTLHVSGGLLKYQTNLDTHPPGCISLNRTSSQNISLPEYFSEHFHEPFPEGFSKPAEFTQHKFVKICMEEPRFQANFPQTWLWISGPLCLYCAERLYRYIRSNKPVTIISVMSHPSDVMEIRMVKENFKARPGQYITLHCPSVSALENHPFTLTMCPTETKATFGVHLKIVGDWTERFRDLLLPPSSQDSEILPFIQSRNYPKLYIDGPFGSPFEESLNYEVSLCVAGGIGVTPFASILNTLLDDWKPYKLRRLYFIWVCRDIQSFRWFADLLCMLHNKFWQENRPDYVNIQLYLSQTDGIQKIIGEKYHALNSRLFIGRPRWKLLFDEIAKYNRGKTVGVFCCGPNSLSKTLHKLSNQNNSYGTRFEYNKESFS
NADPH oxidase 2 (Homo sapiens), sequence (P04839 whole entry, looked up): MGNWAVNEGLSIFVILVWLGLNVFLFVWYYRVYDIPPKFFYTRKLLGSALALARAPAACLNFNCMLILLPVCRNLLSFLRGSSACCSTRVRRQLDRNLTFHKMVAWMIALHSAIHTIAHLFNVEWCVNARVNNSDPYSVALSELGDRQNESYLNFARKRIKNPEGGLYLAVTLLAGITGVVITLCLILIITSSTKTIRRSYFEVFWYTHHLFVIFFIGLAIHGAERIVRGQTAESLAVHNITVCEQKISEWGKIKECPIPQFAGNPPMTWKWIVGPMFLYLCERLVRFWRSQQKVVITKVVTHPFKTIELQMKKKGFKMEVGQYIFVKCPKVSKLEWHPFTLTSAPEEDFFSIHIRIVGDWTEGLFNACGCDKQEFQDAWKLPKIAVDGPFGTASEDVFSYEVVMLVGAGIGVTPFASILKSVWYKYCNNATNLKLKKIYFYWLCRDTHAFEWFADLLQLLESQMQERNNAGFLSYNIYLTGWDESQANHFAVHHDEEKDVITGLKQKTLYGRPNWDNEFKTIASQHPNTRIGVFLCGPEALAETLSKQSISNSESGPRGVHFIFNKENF
Torsin-1A (Homo sapiens), sequence (O14656 whole entry, looked up): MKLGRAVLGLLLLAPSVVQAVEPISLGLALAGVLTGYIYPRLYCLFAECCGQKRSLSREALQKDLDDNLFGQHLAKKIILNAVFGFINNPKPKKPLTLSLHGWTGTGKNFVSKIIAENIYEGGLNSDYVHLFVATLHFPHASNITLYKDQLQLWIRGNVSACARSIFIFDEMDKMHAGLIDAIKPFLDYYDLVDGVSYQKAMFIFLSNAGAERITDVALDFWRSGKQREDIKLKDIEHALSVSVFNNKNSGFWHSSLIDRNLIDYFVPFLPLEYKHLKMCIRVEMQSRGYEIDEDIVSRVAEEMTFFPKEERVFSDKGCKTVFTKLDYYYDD
Streptavidin (Streptomyces avidinii), sequence (P22629 whole entry, looked up): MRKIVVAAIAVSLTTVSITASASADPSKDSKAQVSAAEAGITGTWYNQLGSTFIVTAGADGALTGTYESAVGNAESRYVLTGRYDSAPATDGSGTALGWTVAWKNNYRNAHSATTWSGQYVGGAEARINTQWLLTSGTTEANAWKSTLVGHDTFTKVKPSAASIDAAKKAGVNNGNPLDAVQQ

SMILES	composite z-score [1]	z-score [2]	z-score [3]	z-score [4]	z-score [5]	composite z-score [6]	composite z-score [7]	composite z-score [8]	composite z-score [9]	composite z-score [10]	z-score [11]	composite z-score [12]	z-score [13]	z-score [14]	z-score [15]	z-score [16]	z-score [17]	z-score [18]	z-score [19]	z-score [20]
CCC[C@@H]1C[C@@]1(CCC)[C@@H](NC(=O)OCc1ccccc1)c1ccc(-c2ccccc2)cc1	-0.189	-1.28 (inactive)	-0.0658 (inactive)	-0.375 (inactive)	0.785 (inactive)	-0.504	-0.12	-0.301	-0.928	-0.895	-1.07 (inactive)	0.545	3.2 (inactive)	0.81 (inactive)	-0.221 (inactive)	0.224 (inactive)	0.542	-0.648 (inactive)	-1.45 (inactive)	0.0161
CCOC(=O)C1CCCCN1 (stereo not given)	0.781	0.319 (inactive)	0.566 (inactive)	-0.788 (inactive)	-0.398 (inactive)	0.412	0.705	0.544	0.388	0.506	-0.641 (inactive)	1.08	-0.536 (inactive)	0.0175 (inactive)	-0.965 (inactive)	0.0086 (inactive)	-0.0896	0.0494 (inactive)	0.0488 (inactive)	-0.117
CN(C)CCCNC(=O)[C@@H]1c2ccccc2C(=O)N(Cc2ccccc2Cl)[C@H]1c1ccc(CO)cc1	-0.12	-1.77 (inactive)	0.388 (inactive)	-0.206 (inactive)	-0.343 (inactive)	-0.34	-0.182	1.59	0.798	-0.12	0.681 (inactive)	0.022	3.77 (inactive)	0.603 (inactive)	1.68 (inactive)	0.599 (inactive)	0.517	0.277 (inactive)	0.691 (inactive)	-0.0877
CC(C)N1C(=O)c2ccccc2[C@@H](C(=O)NC2CC2)[C@@H]1c1ccc(CO)cc1	0.302	-0.264 (inactive)	-0.226 (inactive)	0.001 (inactive)	-0.3 (inactive)	0.381	-0.0059	0.775	0.852	0.531	0.258 (inactive)	0.007	2.06 (inactive)	-0.0507 (inactive)	-0.0836 (inactive)	-0.307 (inactive)	0.167	0.393 (inactive)	0.708 (inactive)	0.442
N#Cc1ccc(C(O)C2C=CC3C(=O)N(c4ccccc4)C(=O)C3N2Nc2ccccc2)cc1 (stereo not given)	0.429	-3.06 (inactive)	-0.955 (inactive)	-0.133 (inactive)	0.0648 (inactive)	0.592	0.144	-0.0489	0.227	-0.669	0.128 (inactive)	0.135	5.39 (inactive)	-0.173 (inactive)	1.18 (inactive)	-0.889 (inactive)	1.64	-2.73 (inactive)	-4.19 (inactive)	-3.02
O=C(N1CCCCC1)[C@@]1(CCS(=O)(=O)c2ccccc2)COC(c2ccc(OCCCO)cc2)=N1	1.17	-2.3 (inactive)	0.514 (inactive)	0.62 (inactive)	-0.334 (inactive)	1.31	0.421	1.19	0.496	0.447	0.641 (inactive)	0.457	27.3 (active)	21.1 (active)	2.47 (inactive)	2.93 (inactive)	-0.436	-1.53 (inactive)	0.675 (inactive)	0.885
O=C(NCC(F)(F)F)[C@@H]1c2ccccc2C(=O)N(Cc2ccccc2C(F)(F)F)[C@H]1c1ccc(CO)cc1	0.38	-0.325 (inactive)	0.266 (inactive)	-0.295 (inactive)	1.02 (inactive)	-0.631	0.0906	0.702	-0.274	0.0223	0.142 (inactive)	-0.0164	1.45 (inactive)	0.478 (inactive)	0.239 (inactive)	0.109 (inactive)	-0.537	0.536 (inactive)	0.0258 (inactive)	-0.284
COc1cc2c(cc1OC)CN(C(=O)[C@@H]1[C@H]3C(=O)O[C@H](c4ccccc4)[C@H](c4ccccc4)N3[C@H](c3ccc(OCCO)cc3)[C@@]13C(=O)Nc1ccccc13)CC2	0.758	-1.06 (inactive)	-1.46 (inactive)	0.829 (inactive)	-0.437 (inactive)	0.607	0.188	1.06	0.858	1.93	0.547 (inactive)	0.534	5.29 (inactive)	2.11 (inactive)	1.06 (inactive)	0.956 (inactive)	-0.0621	0.799 (inactive)	0.837 (inactive)	1.03
